# Only some compounds are listed: those with a hit (about 3.4% of all), similar ones and a draw of the others.
# FXN GAA850 act – increases GAA850 frataxin promoter reporter activity | HEK293 lucGAA850 FXN promoter luciferase reporter, 24 h; percent of 10 µM SAHA response | 360,000 tested, 0.56% active | activation, % at 6 µM;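 active = activation above the average of all compounds screened plus 3 SD, cutoff fixed separately per campaign, cut at about 7.5% in these data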;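 also: 0% = DMSO wells and 100% = 10 µM SAHA wells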
# AI-2 QS modul – modulates the Vibrio harveyi AI-2 quorum sensing system; Vibrio harveyi JMH597 AI-2 luminescence/OD600 ratio, 9 h; active compounds read low; strain lacks LuxN and CqsS sensors; 0 = neutral-control median; activity change, % at 7.5 µM; 300,000 tested, 0.4% active; AID 2094; in the data active = activity change below about -75%, passing the limit was not always enough;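 also: luminescence divided by OD600 gain over 9 h not by final OD600 alone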
# HSP90 inh – inhibitors of HSP90 luciferase refolding in rabbit reticulocyte lysate; 290,000 tested, 0.91% active; AID 1789; luciferase refolding luminescence, 3 h; inhibition, % at 5.6 µM;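 active = inhibition above the screen-wide mean plus 3 SD, computed separately per campaign, cut at about 16% in these data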;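 also: 0% = DMSO wells and 100% = 60 µM geldanamycin wells; inhibitors lower the luminescence because luciferase stays unfolded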
# SMARCA2 activ – increases SMARCA2 function in MMTV reporter cells; MG213 cells, MMTV-luciferase reporter, dexamethasone, overnight; activation, % at 9.1 µM; 370,000 tested, 1% active; AID 652017; in the data active = activation above about 7.8%;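 also: 0% = vehicle wells and 100% = reference activator wells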
# PG9 binder – PG9 antibody binding by small molecule; TR-FRET gp120-PG9 antibody binding; 360,000 tested, 0.43% active; inhibition, % at 6.7 µM; in the data active = inhibition above about 8.5%
# HSF1 inhib – HSF1 inhibition. NIH3T3-HGL HSE-luciferase, MG132-induced, luminescence 8 h; active compounds read low. activity change, negative = inhibition, % at 7.5 µM (by protocol). 300,000 tested, 0.77% active. AID 2098;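 active = more than half of replicate wells show activity change below -50%, luminescence cut by over half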;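 also: luciferase reports HSF-1 transcriptional activity via heat shock element; 0% = median of DMSO wells and -100% = zero luminescence signal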
# HSP90 confirm – confirmation of HSP90 inhibitors. 2,300 tested, 64% active. inhibition, % at 5.9 µM. rabbit reticulocyte lysate, luciferase refolding luminescence, 3 h. shares compounds with HSP90 inh; in the data active = inhibition above about 18%;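 also: 0% = vehicle wells and 100% = reference inhibitor wells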
# luciferase ctr – counter-screen for HSP90 inhibitors: inhibitors of firefly luciferase; shares compounds with HSP90 inh; purified native firefly luciferase, luminescence; inhibition, % at 5.9 µM; 2,300 tested, 48% active; AID 1847;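 active = inhibition above the mean inhibition of all tested sample wells plus 3 SD, cut at about 10% in these data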;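 also: 0% = DMSO with luciferase and 100% = wells lacking luciferase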
# Target sequence (P08659 whole entry, looked up): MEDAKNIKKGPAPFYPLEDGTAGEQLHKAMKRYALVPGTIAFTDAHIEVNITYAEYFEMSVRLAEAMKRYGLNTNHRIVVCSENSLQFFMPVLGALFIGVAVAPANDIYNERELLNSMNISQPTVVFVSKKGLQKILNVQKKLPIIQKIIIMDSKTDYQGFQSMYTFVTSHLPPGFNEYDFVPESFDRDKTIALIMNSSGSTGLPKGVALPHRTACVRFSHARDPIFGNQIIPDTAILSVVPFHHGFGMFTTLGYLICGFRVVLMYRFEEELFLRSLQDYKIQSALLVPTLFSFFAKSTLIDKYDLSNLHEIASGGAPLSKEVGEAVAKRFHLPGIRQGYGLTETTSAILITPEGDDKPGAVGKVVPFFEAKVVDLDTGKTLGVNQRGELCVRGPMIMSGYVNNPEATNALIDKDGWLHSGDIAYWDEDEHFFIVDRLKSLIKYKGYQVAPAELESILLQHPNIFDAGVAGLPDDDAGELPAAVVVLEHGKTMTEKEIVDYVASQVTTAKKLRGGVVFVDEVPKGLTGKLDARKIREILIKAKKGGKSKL
# * marks the source's active call; other numbers are inactive results; / = no result given.
SMILES,FXN GAA850 act,AI-2 QS modul,HSP90 inh,SMARCA2 activ,PG9 binder,HSF1 inhib,HSP90 confirm,luciferase ctr
O=C(CNSc1ccc([N+](=O)[O-])cc1[N+](=O)[O-])OCc1ccccc1,/,/,/,0,0,/,/,/
COc1ccc(-c2cc(C(=O)Nc3ccc(C)c(C)c3)no2)cc1,2,-7,4,-4,-1,3,/,/
CCCn1cc(C(=O)Nc2ccc(Oc3cccnc3)cc2)c2ccccc21,/,/,/,0,-1,/,/,/
COc1ccc(-c2cn3cc(C)ccc3n2)cc1F,2,-5,48*,3,0,24,63*,58*
O=C(C(=O)N1CCC(CNC(=O)c2cccnc2Cl)CC1)c1cc2ccccc2o1,/,/,/,-4,1,/,/,/
O=C(Nc1ccc2nc3n(c(=O)c2c1)CCCCC3)c1c(F)ccc([N+](=O)[O-])c1F,-15,-14,24*,-14,0,-3,6,3
COc1cc(NS(=O)(=O)c2ccc(-n3cccn3)cc2)cc(OC)c1,-1,/,/,/,/,/,/,/
COCCCN1C(=O)c2ccc(C(=O)NCCc3ccccc3)cc2C1=O,6,28,22*,5,0,-1,42*,24*
Cc1nc(-c2noc(-c3cccc(Cl)c3)n2)c(C(F)(F)F)o1,1,-6,21*,3,-1,14,1,-10
O=C(O)CC(=O)Nc1cc(Cl)ccc1O,0,23,9,-3,1,2,/,/
O=C(CSC(=S)N1CCCCC1)c1ccccc1,-2,11,54*,5,0,23,73*,64*
Cc1ccc(Cn2cc(CN3[C@H](CC(C)C)COc4cc(Br)ccc4S3(=O)=O)nn2)cc1,/,/,/,6,/,/,/,/
O=C(c1cc(-c2ccc(Cl)cc2)on1)N1CCOCC1,-1,10,12,1,-3,11,/,/
COc1cc2cc(C(=O)Nc3ccc4c(c3)OCCO4)[nH]c2cc1OC,-10,-3,36*,-5,-2,-72*,62*,58*
O=C(c1ccc(Cl)cc1)N1CCc2ccccc21,4,-3,18*,1,-3,12,-9,-14
O=C(Cc1coc2cc3c(cc12)CCC3)OCC(=O)N1CCCC1=O,-7,-32,27*,-9,1,-47,12,-19
CCOC(=O)C1=CCN(S(=O)(=O)c2ccc(Br)cc2)C1c1ccc(Br)cc1 (stereo unspecified),/,/,/,-5,-1,/,/,/
COc1ccc(C(=O)O/N=C(\N)c2ccccc2)c(OC)c1,-7,27,51*,-2,1,-40,37*,26*
O=C(O)C1CCCCC1C(=O)Nc1ccc2c(c1)OCCO2 (stereo unspecified),-13,14,29*,-8,1,-65*,2,6
O=C(COC(=O)c1cccnc1Cl)Nc1ncc(Cl)cc1Cl,0,28,-1,-3,2,2,/,/
COC(=O)[C@H](CC(C)C)N1Cc2nnn(Cc3ccc(C)cc3)c2-c2cc(F)ccc2S1(=O)=O,/,/,/,-1,/,/,/,/
CCOC(=O)[C@@]12CCCC3=C1N(CCC3)C(=O)[C@H]2CC(=O)NCC12CC3CC(CC(C3)C1)C2,/,/,/,-1,/,/,/,/
COc1cc(/C=N/Nc2ccc(Cl)c(C(=O)O)c2)ccc1OC(=O)c1cccs1,2,/,21*,4,-1,/,61*,-24
Cc1ccc(C(=O)C2CCN(CC(=O)NC(C)C)CC2)cc1,/,/,/,-3,/,/,/,/
OC(CC#CCN1CCCC1)(c1ccccc1)c1ccccc1,1,9,-2,6,-2,-4,/,/
SMILES,FXN GAA850 act,AI-2 QS modul,HSP90 inh,SMARCA2 activ,PG9 binder,HSF1 inhib,HSP90 confirm,luciferase ctr
Cc1c(CC(=O)N[C@H](C(=O)O)C(C)C)c(=O)oc2cc3c(cc12)CCC(C)(C)O3,4,0,27*,6,-2,3,35*,14*
O=C(Cn1c(-c2cncs2)nc2ccccc21)N1CCOCC1,/,/,/,1,/,/,/,/
COc1ccc2cnn(CCOc3ccccc3)c(=O)c2c1OC,2,24,21*,6,1,14,32*,20*
CC(C)(C)OC(=O)NCc1cc(F)ccc1/C=C/S(=O)(=O)NCc1ccc(F)cc1,/,/,/,-2,/,/,/,/
COc1ccc(-c2nc(-c3cccs3)no2)cc1,-3,1,33*,-4,0,-10,87*,81*
CC(C)(C)c1ccc(-c2nnc3sc(-c4ccccn4)nn23)cc1,-5,51,40*,-2,4,-53*,54*,26*
Cc1ccc(NC(=O)Cc2ccc3c(c2)OCCO3)cc1S(=O)(=O)N1CCCCC1,2,21,27*,-4,-2,-1,6,0
COc1ccc(-c2c(C)nc3c(-c4ccc(F)cc4)cnn3c2N)cc1,2,-4,17*,2,1,-30,16*,11*
CCOc1ccccc1-n1c(SCC(=O)Nc2ccccc2C(=O)O)nc2ccccc2c1=O,-9,8,50*,-5,2,-74*,56*,37*
O=C(O)CCCC[n+]1ccccc1,/,/,/,0,0,/,/,/
Cc1cc(C)nc(Nc2n[nH]c(-c3ccc(C(C)(C)C)cc3)n2)n1,-1,33,0,1,1,-12,/,/
COc1ccc(C(=O)/C=C/c2ccccc2F)c(OC(=O)c2ccc([N+](=O)[O-])cc2)c1,1,14,18*,4,0,8,37*,-22
CS(=O)(=O)c1ccc2sc(NC(=O)c3cc4ccccc4o3)nc2c1,3,34,-2,-2,7,23,/,/
COc1ccc2[nH]c(O)c(N=NC(=O)Cc3cccs3)c2c1,2,20,23*,0,-9,-6,-9,-17
c1ccc(CNc2ncnc3sccc23)cc1,-1,12,0,-3,1,-11,/,/
Cc1cc2ncc(-c3ncc(C(F)(F)F)cc3Cl)cn2n1,-3,11,18*,0,2,-5,67*,55*
CC(C)CC(N)c1csc(NC(=O)C(c2ccccc2)c2ccccc2)n1 (stereo unspecified),-3,/,/,-3,1,/,/,/
Cc1cc(NC(=O)Cn2nc(-c3cccs3)ccc2=O)cc(C)c1Br,-1,19,-3,-3,0,5,/,/
CC(=O)N(Cc1ccc(F)cc1)C1=C(NCCc2ccccc2)C(=O)c2ccccc2C1=O,-1,9,48*,-14,-5,9,12,-5
O=C(/C=C/c1ccco1)Nc1ccc(-c2nc3ccccc3[nH]2)cc1,3,45,4,0,-1,18,/,/

# Source: PubChem BioAssay (several laboratories)
